Screening results: PubChem BioAssay, The Scripps Research Institute Molecular Screening Center
ssDAF12 agonist: activates DAF-12 receptor from parasite S. stercoralis | HEK293 ssDAF-12/GRIP1 lit1-tk-luc reporter, luminescence; % of 3 µM dafachronic acid response | activation, % at 6.8 µM | 370,000 compounds, 1% hits;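 active = activation above the mean over all tested compounds plus 3 SD, cut at about 0.9% in these data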
DAX1 inh-1: inhibitors of human orphan nuclear receptor DAX1 (NR0B1) | P51843 | HEK293 Gal4-DAX1 luciferase reporter, luminescence | inhibition, % at 6.75 µM | 340,000 compounds, 0.99% hits | AID 504766;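 active = inhibition above the mean over all tested compounds plus 3 SD, cut at about 4.2% in these data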;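 also: inhibition shows as a rise in luminescence from relieved DAX1 repression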
Target sequence (P51843 207-470 limits assumed): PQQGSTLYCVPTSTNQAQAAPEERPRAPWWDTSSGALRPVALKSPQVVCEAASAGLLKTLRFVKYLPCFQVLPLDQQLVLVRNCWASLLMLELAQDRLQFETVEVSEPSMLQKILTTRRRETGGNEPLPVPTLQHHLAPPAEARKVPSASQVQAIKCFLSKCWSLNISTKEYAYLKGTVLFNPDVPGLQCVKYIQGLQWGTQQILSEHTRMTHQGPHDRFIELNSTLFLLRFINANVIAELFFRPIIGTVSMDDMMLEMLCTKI
hcDAF-12 act: H. contortus DAF-12 activation, primary screen; HEK293 hcDAF-12 lit1-tk-luc reporter, luminescence; 0% DMSO, 100% Δ7-dafachronic acid; activation, % at 6.8 µM; 370,000 compounds, 1.4% hits; AID 652067;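 active = activation above the mean of all tested compounds plus 3 SD, cut at about 5.5% in these data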
hgDAF-12 ag: hgDAF-12 agonism, primary luciferase screen | HEK293 GAL4-hgDAF12 UAS-luciferase reporter, agonist luminescence; normalized to butyrate control | activation, % at 6.8 µM | 370,000 compounds, 1.8% hits | AID 687014;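 active = activation above a cutoff set at the mean of all screened compounds plus 3 SD, cut at about 10% in these data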
DAX1 inh-2: blocks DAX1 repression of SF-1 activated StAR promoter. HEK293T StAR-luciferase reporter, SF-1/DAX-1 repression relief. inhibition, % at 6.8 µM. 370,000 compounds, 1.1% hits;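 active = inhibition above the mean over all tested compounds plus 3 SD, cut at about 3.6% in these data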;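 also: higher inhibition means more luminescence from relief of DAX-1 repression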
GAA850 FXN act: frataxin GAA850 promoter activation; HEK293 lucGAA850 FXN promoter luciferase reporter, 24 h; percent of 10 µM SAHA response; activation, % at 6 µM; 360,000 compounds, 0.56% hits;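 active = activation above the average of all compounds screened plus 3 SD, cutoff fixed separately per campaign, cut at about 7.5% in these data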
Of the large screens only hits and unclear results are named; the others gave an inactive call. Only some compounds are listed: those with a hit (about 4.5% of all), similar ones and a draw of the others.

CCN(CC)C(=O)CC[C@H]1CC[C@]2(CCCN(S(=O)(=O)c3ccccc3)C2)O1	none (no result: DAX1 inh-1, GAA850 FXN act)
c1ccc(CCCNc2ncnc3nc[nH]c23)cc1	none
COCCNC(=O)Cn1c(=O)n(Cc2ccc(C(=O)NCc3ccco3)cc2)c(=O)c2ccccc21	none
O=C(NC1CCCCC1)C(CCc1ccccc1)N1CCOCC1 (stereo not drawn)	hgDAF-12 ag 12 (no result: DAX1 inh-1, GAA850 FXN act)
O=[N+]([O-])c1nn(-c2ccc(Cl)cc2)n(O)c1=NCc1ccccc1	DAX1 inh-1 5.0
O=c1[nH]c(/C=C/c2ccccc2F)nc2ccccc12	hgDAF-12 ag 11
CN(C)c1ccc(-c2nnc(SCC3CCCO3)n2C)cc1 (stereo not drawn)	DAX1 inh-1 4.8
CC(=O)N(C)c1ccc(NC(=O)c2ccco2)cc1	DAX1 inh-2 3.8
Clc1ccc(-n2nnnc2-c2cnc3ccc(Cl)cc3c2-c2ccccc2)cc1	DAX1 inh-1 6.2
O=C(NC1CCS(=O)(=O)C1)/C(=C/c1ccc(Cl)cc1)NC(=O)c1ccccc1 (stereo not drawn)	DAX1 inh-1 4.8
Cc1cc(C(=O)NC(Cc2c[nH]c3ccccc23)C(=O)O)c(C)o1 (stereo not drawn)	none
CC(=O)Nc1cccc(Oc2cnc3ccccc3n2)c1	DAX1 inh-1 4.6
Cc1ccc(C(=O)NC2CCN(S(=O)(=O)c3ccccc3F)CC2)cc1	none
Cc1cc(/C=N/Nc2ccc([N+](=O)[O-])cn2)c(C)n1-c1ccc(C(=O)O)cc1	DAX1 inh-1 6.6
O=C(Nc1ccc(NC(=O)C23CC4CC(CC(C4)C2)C3)cn1)c1ccco1	hgDAF-12 ag 11
c1ccc2oc(-c3[nH]ncc3CN3CCSCC3)cc2c1	none
COc1ccccc1C(CNC(=O)c1cccc(S(=O)(=O)NCc2ccccc2)c1)N(C)C (stereo not drawn)	DAX1 inh-1 4.8
CCc1ccccc1NNC(=O)c1cc(C)on1	none
O=C(/C=C/Nc1ccccc1)c1ccccc1	hcDAF-12 act 6.5, hgDAF-12 ag 11.1, DAX1 inh-2 3.8
O=C(O)CSc1c[nH]c2ccccc12	none
COc1ccc(C(CNC(=O)CSc2ccccc2F)N2CCOCC2)cc1 (stereo not drawn)	ssDAF12 agonist 1.1
CCCCc1cc(=O)oc2cc(OCC(=O)Nc3ccccn3)ccc12	DAX1 inh-2 4.3
COc1ccc(-n2c(=S)[nH]c(=O)c3cccnc32)cc1	DAX1 inh-1 7.2
COC(=O)[C@]12C[C@H](CC(=O)NCCCN3CCCC3=O)C(=O)N(Cc3cccc4ccccc34)C1=C[C@H](C(C)(C)C)O[C@@H]2C	none (no result: DAX1 inh-1, GAA850 FXN act)
COc1ccc2c(C(=O)c3ccc(C)cc3)n(Cc3ccc(C(N)=O)cc3)[n+]([O-])c2c1	ssDAF12 agonist 2.1, hcDAF-12 act 11
CCCn1c(C)cc(/C=C(\C#N)C(=O)OCC(=O)Nc2ccc(OC)c(Cl)c2)c1C	none
CN(C)c1ccc(N/C=C/C(=O)C(C)(C)C)cc1	none
COC(=O)c1[nH]c2ccccc2c1NC(=O)CN1CCCCCC1	none
Cc1cccc(C(=O)NC2CCCCCCC2)c1	hgDAF-12 ag 11.2
CC(/C=N/NC(=O)c1cc(C2CC2)[nH]n1)=C\c1ccccc1	none
COc1ccc(C(=O)Nc2nc3ccc(OC)cc3s2)cc1	none
CCn1c(COc2ccc(Cl)cc2)nnc1SCc1ccc(C#N)cc1	none
CCCNC(=O)c1cc(C2CCCN(C(=O)c3ccccc3)C2)on1 (stereo not drawn)	none (no result: DAX1 inh-1)
COCC(C)N=C1NN=C(c2c[nH]c3ccccc23)CS1 (stereo not drawn)	hcDAF-12 act 6.2
O=C(NNc1nc2c(F)cc(F)cc2s1)C1=COCCO1	DAX1 inh-1 5.6
O=[N+]([O-])c1cccc(-c2ccc(C(=S)N3CCN(c4ccccc4)CC3)o2)c1	none (no result: DAX1 inh-1)
C/C=C/c1ccc([C@H]2[C@@H](CN(CC(C)C)S(=O)(=O)c3ccccc3[N+](=O)[O-])N(C(=O)Nc3cccc(OC)c3)[C@H]2CO)cc1	none (no result: DAX1 inh-1, GAA850 FXN act)
C(=Cc1cnnc2ccccc12)c1ccccc1	hgDAF-12 ag 12.9
CC(C)(C)C(=O)NC(=O)Nc1ccccc1C(F)(F)F	none
